Assay outcomes as filed in PubChem BioAssay.
SMN2 splice up = SMN2 splice variant enhancement. actives 2.8% (n = 210,000). HEK293 SMN2-luciferase splicing reporter, luminescence, 30-36 h. Potency, µM (titrated, usually from 46.1 µM), without a hit: at the top dose activity change, positive = activation, most hits filed as activators. AID 1458; further: % of control where 0% means no effect; nearly all actives have a fitted effect of over 55% in size
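HEK293 cells carry an SMN2 […]–luciferase reporter in which exon 7 inclusion puts luciferase in frame. Cells were plated 10-12 h before compound addition, then incubated 30-36 h at 37C. ONE-Glo luminescence was read; sodium butyrate at 4.5 mM final served as control.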
Rab9 prom act = Rab9 promoter activation | AID 485297 | Potency, µM (highest dose often 9.22 µM), without a hit: top-dose activation, negative = inhibition, actives largely listed as activators | actives 2.8% (n = 320,000) | Huh7 Rab9 promoter-luciferase reporter, luminescence, 24 h; further: % of control where 0% means no effect; nearly all actives have a fitted effect of over 60% in size
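Huh7 cells stably carrying a Rab9 promoter-luciferase reporter, 1500 cells per well in OP-MEM I with 10% FBS, treated with compound 24 hours at 37C. Luciferase activity read by luminescence after 10 minutes with Amplite reagent.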
NPC1 prom act = NPC1 promoter activation | Potency, µM (doses to about 9.22 µM), for inactives: top-dose activation, actives largely listed as activators | Huh7 NPC1 promoter luciferase reporter, 24 h | actives 2.4% (n = 320,000) | AID 485313; further: % of control where 0% means no effect; nearly all actives have a fitted effect of over 60% in size
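Cells: Huh7 expressing luciferase under the NPC1 promoter, 1500/well. Seeded 2 h, compound added, incubated 24 h at 37 °C. Luciferase reagent, 10 min ambient, then luminescence.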
FLuc counter = counter-screen for miR-21 project: firefly luciferase inhibitors or activators; purified FLuc, Km substrates, luminescence inhibition; actives 6.9% (n = 360,000); AID 588342; Potency, µM (top dose mostly 57.5 µM), without a hit: at the top dose activity change, negative = inhibition, hits mostly inhibitors;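 further: plate controls were vehicle for no effect and reference inhibitor for full effect; nearly all actives have a fitted effect of over 55% in size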
Target sequence (P08659 whole entry, looked up): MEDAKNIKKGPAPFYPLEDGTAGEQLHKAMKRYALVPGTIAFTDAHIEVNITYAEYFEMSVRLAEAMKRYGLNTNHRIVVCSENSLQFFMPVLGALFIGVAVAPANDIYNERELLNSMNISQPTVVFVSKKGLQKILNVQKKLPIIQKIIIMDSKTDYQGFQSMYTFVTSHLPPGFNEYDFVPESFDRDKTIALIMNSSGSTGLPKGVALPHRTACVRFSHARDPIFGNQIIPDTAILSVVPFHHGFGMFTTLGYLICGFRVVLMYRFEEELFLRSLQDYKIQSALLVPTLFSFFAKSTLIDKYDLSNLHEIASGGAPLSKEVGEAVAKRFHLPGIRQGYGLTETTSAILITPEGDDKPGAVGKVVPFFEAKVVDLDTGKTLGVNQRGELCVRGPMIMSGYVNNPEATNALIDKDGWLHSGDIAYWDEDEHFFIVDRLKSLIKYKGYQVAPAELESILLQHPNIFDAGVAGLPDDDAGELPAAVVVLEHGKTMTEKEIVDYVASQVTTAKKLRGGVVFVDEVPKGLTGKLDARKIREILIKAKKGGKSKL
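Purified P. pyralis luciferase (10nM final) with 10uM D-luciferin and 10uM ATP (Km levels) in 50mM Tris acetate pH 7.5, 10mM Mg acetate, 0.01% Tween-20, 0.05% BSA; qHTS 6-point titration, ~60 µM downward; luminescence read.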
ELG1 genotox = inducers of genotoxicity in HEK293T ELG1-luciferase cells; Potency, µM (top dose mostly 46 µM), without a hit: top-dose activity change, positive = activation, hits mostly activators; actives 1.3% (n = 330,000); HEK293T ELG1-luciferase reporter, luminescence, 16 h; AID 504466; further: % of control where 0% means no effect; nearly all actives have a fitted effect of over 60% in size
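ELG1-luciferase HEK293T cells, 2,000/well; compound pinned in; 16 hr, 37 °C, 5% CO2; ONE-Glo, 30 min RT; luminescence on CCD imager.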
Starred values were filed as active, the others as inactive; ? = inconclusive; . = not tested or not shown. A selection: hits, their analogues and other compounds. The true share with any hit is near 7.4%. The call rests on the fitted dose curve; in most records, active means well fitted curve in the direction sought with a large enough effect; inconclusive means small, poorly fitted or top-dose-only effect, or another doubt; inactive means no such curve, though single readings can be large; an effect the other way counts as inactive or inconclusive. Potency means the concentration at half of the fitted maximal effect.

SMILES | SMN2 splice up | Rab9 prom act | NPC1 prom act | FLuc counter | ELG1 genotox
O=C(COC(=O)/C=C/c1ccccc1[N+](=O)[O-])Nc1ccc(OCc2ccccc2)cc1 | 12.6µM* | ? | ? | 1.1% | ?
Cc1ccc(Nc2nc(CSc3nnc(-c4cccs4)o3)cs2)cc1 | -17.0% | 18.6% | 20.8% | 6.75µM* | ?
Fc1ccc(-n2nnc(-c3cccnc3)n2)cc1 | . | 3.16µM* | ? | 15.1µM* | ?
CCCCC/C=C\C/C=C\C/C=C\CCCCC(=O)NCCCC(=O)O | 10.7% | . | . | . | .
CCOC(=O)c1ccc(NC(=O)Cn2nnc3ccccc32)cc1 | -4.3% | 2.82µM* | 3.55µM* | 10.7µM* | ?
CCc1nnc(SCC(=O)N(CC)c2ccccc2)c2cc3oc(C)cc3n12 | . | . | . | -10.1% | .
COC(=O)c1ccc(Nc2nnc(-c3ccc(C)c(S(=O)(=O)N4CCN(C)CC4)c3)c3ccccc23)cc1 | -11.4% | . | . | ? | .
Cc1ccc(-n2nc(CO)c(C(=O)NCc3cccs3)n2)cc1 | -21.4% | . | . | -7.4% | .
CCOC(=O)C1(CCc2ccccc2)CCN(C(=O)Cc2nonc2C)CC1 | 2.6% | ? | -0.6% | 19µM* | 11.9%
COc1cccc(N2CCN(C(=O)CCc3c(C)nc4c(c3C)c(=O)n(C)c(=O)n4C)CC2)c1 | -9.0% | . | . | -3.6% | .
CN1C(=O)/C(=C/c2cccc([N+](=O)[O-])c2)C(=O)N1c1ccccc1 | . | -2.0% | -2.3% | 15.1µM* | ?
C=CCn1c(COc2ccccc2)nc2ccccc21 | . | 15.8% | 14.5% | 26.9µM* | 3.7%
COc1cccc(NC(=O)c2oc3ccccc3c2NC(=O)C23CC4CC(CC(C4)C2)C3)c1 | -8.6% | . | . | -4.8% | .
COC(=O)c1c(C)[nH]c(O)c1C=Nc1ccc(C(C)C)cc1 | 14.2% | ? | ? | 8.49µM* | ?
CCOC(=O)c1ccc(COC(=O)c2nonc2N)cc1 | -12.5% | 1.7% | 0.8% | 15.1µM* | -0.3%
C=CCN1C(=O)/C(=C\C(C)=C\c2ccccc2)SC1=S | . | 1.4% | 13.9% | 8.49µM* | ?
CCCCCCN(C(=O)CCCCCN1C(=O)NC(C2CC2)C(C(=O)OCc2ccccc2)=C1C)C(C(=O)NCCCC)c1ccc(OCC(=O)OC)c(C(=O)OC)c1 (stereo not drawn) | -28.7% | . | . | . | .
NC(=NC1CCCCC1)c1ccc(Cl)cc1 | -10.8% | -2.0% | -2.6% | -0.2% | -12.5%
CCS(=O)(=O)N1CC(=O)N(c2cc(C)ccc2C)C(C)(C(=O)NC2CCCCC2)C1 (stereo not drawn) | . | . | . | -2.4% | .
Fc1ccccc1N=C1NN=C(c2ccccc2)CS1 | 12.6µM* | ? | 2.51µM* | 13.5µM* | ?
COc1ccc2c(c1)CCc1c(C(=O)N3CCCc4ccccc43)noc1-2 | -17.5% | 7.4% | 13.6% | 13.5µM* | ?
CCCc1ccc(OCc2nc(-c3ccc(NC(=O)c4ccco4)cc3)no2)cc1 | 21.0% | ? | 2.51µM* | 13.5µM* | 16.4µM*
CCN1CCN(c2nc(N)c([N+](=O)[O-])c(Nc3ccc(C)c(C)c3)n2)CC1 | -14.0% | 1.1% | -3.0% | -0.8% | 0.9%
O=C(Nc1cc(-c2nc3cc(Cl)ccc3o2)ccc1Cl)c1cc2ccccc2o1 | -6.6% | . | . | 4.3% | .
NC(=O)c1ccccc1NC(=O)COc1ccc(Cl)cc1 | . | ? | 3.16µM* | 16.9µM* | ?
SMILES | SMN2 splice up | Rab9 prom act | NPC1 prom act | FLuc counter | ELG1 genotox
CC(=O)NCCNC(=O)c1ccc(-n2c(C)ccc2C)cc1 | . | ? | 14.1% | -6.5% | 23.1µM*
O=C(CSc1ncn[nH]1)Nc1nnc(-c2ccccc2)s1 | 7.4% | ? | 19.3% | 21.3µM* | ?
O=C(NCCc1c[nH]c2ccccc12)/C(=C\c1ccco1)NC(=O)c1ccco1 | -6.8% | -3.7% | -2.4% | 4.2% | 2.4%
Cc1nc(SCC(=O)O)c2oc3ccccc3c2n1 | 2.0% | 4.0% | 1.0% | ? | -2.9%
COc1ccc2ccccc2c1/C=N/NC(=O)c1ccccc1F | . | -1.5% | 2.1% | 21.3µM* | -0.5%
CCOC(=O)CN1C(=O)S/C(=C/c2ccc(C)o2)C1=O | . | -0.8% | -3.1% | -17.7% | 13.8%
CCc1ccccc1NC(=O)C(=O)NCCc1sc(-c2cccc(C)c2)nc1C | . | . | . | 1.9% | .
Brc1ccc(CNCCCSc2nnnn2-c2ccccc2)cc1 | . | . | . | 5.0% | .
N#Cc1ccccc1NC(=O)CN1C(=O)NC(Cc2c[nH]c3ccccc23)C1=O (stereo not drawn) | . | 0.4% | 0.5% | 9.53µM* | 0.8%
Cc1ccc(C(=O)c2oc3nc(C)cc(C)c3c2N)cc1 | -4.0% | -10.1% | -0.5% | 13.5µM* | 1.7%
Oc1ccc(Nc2nc(-c3cccnc3)cs2)cc1 | . | 1.3% | 21.4% | 9.53µM* | ?
Cc1ccc(C(=O)c2oc3ccccc3c2NC(=O)c2cc(-c3ccccc3)on2)cc1F | . | . | . | -1.1% | .
CCc1ccc(OCC(=O)NC(=S)Nc2cccc(CO)c2)c(Br)c1 | 12.6µM* | 2.82µM* | 1.78µM* | 6.01µM* | ?
N#CCCN1CCN(C(=S)c2ccc(-c3ccc(Cl)cc3)o2)CC1 | -15.7% | 25.0% | 15.6% | 21.3µM* | ?
O=C(Nc1ccc2c(c1)OCO2)c1cccc(Cl)c1 | 15.8µM* | 2.24µM* | 3.16µM* | 9.53µM* | ?
COc1ccccc1NC(=O)COc1ccccc1C(=O)c1cnn(-c2ccccc2)c1 | ? | 17.4% | 18.5% | 10.7µM* | ?
Clc1ccc(-c2ccc(CN3CCCCC3)o2)cc1 | . | 18.6% | 1.1% | ? | 4.6%
